Assay outcomes: PubChem BioAssay, National Center for Advancing Translational Sciences (NCATS)
This is a sample that favours compounds with a hit; in the whole collection about 3.2% have one here.
USP1-UAF1 inh – inhibitors of human USP1/UAF1 deubiquitinase; O94782; recombinant USP1/UAF1, Ub-Rhodamine cleavage fluorescence; Potency, µM (titrated, usually from 57.1 µM), most hits filed as inhibitors; hit rate 0.23% among 390,000; AID 743255; also: nearly all actives have a fitted effect of over 60% in size
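Step one: compound is pinned into 1nM USP1/UAF1 in HEPES pH 7.8 buffer with TCEP. Step two: 15 min room-temperature incubation. Step three: Ub-Rho (150nM final) starts cleavage, tracked by fluorescence over six one-minute reads.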
FBPA coupling cs – counter-screen for Giardia aldolase inhibitors: coupling enzyme system. coupling enzyme system counterscreen, AmpLite Red fluorescence. activity change, negative = inhibition, % at 58.2 µM, hits read low. hit rate 0.67% among 290,000. AID 2472; in the data active = activity change below about -30%
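Counterscreen lacking aldolase: glyceraldehyde-3-phosphate coupling-enzyme reagent preincubated 10 min at RT with compound (at 57.5 uM final), then substrate/coupling system with AmpLite Red added; fluorescence read at 525/598 nm after 20 min RT.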
USP2a block – USP2a (human) protease inhibition | USP2 core, Ub-CHOP2 coupled fluorogenic reporter, 485/531 | O75604 | Potency, µM (series often up to 38.3 µM), actives largely listed as inhibitors | hit rate 0.01% among 330,000
Target sequence (O75604 whole entry, looked up): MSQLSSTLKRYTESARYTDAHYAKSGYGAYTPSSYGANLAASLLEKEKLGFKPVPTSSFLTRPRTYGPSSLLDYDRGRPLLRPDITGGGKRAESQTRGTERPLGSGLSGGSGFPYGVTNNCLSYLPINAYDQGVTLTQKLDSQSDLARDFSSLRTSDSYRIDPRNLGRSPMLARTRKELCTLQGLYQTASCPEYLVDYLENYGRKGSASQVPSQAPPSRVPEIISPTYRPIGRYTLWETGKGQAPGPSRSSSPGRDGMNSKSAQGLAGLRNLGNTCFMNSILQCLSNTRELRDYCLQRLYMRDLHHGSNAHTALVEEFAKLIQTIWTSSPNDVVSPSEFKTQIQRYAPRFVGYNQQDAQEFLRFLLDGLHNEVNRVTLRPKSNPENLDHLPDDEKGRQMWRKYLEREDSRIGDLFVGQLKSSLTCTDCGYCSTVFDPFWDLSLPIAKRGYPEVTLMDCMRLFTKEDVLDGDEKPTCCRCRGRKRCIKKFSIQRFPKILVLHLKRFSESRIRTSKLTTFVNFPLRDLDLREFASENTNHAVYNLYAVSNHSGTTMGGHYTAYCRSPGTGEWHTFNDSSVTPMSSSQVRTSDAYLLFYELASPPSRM
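Deubiquitinase activity read as fluorescence (485/531 nm) after Ub-CHOP2 cleavage activates the enterokinase reporter on its substrate; USP2 core 10nM, Ub-CHOP2 and substrate 25nM each, 30min compound preincubation then 60min RT; data normalized to NEM, curves fitted.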
GALK inh – inhibitors of human galactokinase. Purified GALK, Kinase-Glo residual ATP luminescence. Potency, µM (highest dose often 57.5 µM), hits mostly inhibitors. AID 1868. hit rate 0.007% among 270,000
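ATP-depletion format; final 35 uM ATP, 100 uM D-galactose, 5 nM enzyme; pH 8.0 HEPES/Mg2+ buffer; 60 min RT; luminescence read 10 min after detection reagent.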
VDR inhibitor – inhibitors of human vitamin D receptor | VDR-SRC2-3 peptide fluorescence polarization, 2 h | hit rate 0.93% among 400,000 | AID 504847 | Potency, µM, hits mostly inhibitors | P11473
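Fluorescence polarization assay measuring small-molecule disruption of VDR binding to the coregulator peptide SRC2-3. Compounds were pin-transferred (23 nl) into the reagent mix and incubated 2 h at room temperature before reading.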
PLK1 PBD inh – blocks phosphopeptide binding to human PLK1 polo-box domain; P53350; Plk1 PBD binding of FITC phosphopeptide, fluorescence polarization; Potency, µM, usual class: inhibitors; hit rate 2.8% among 360,000; AID 720504; also: series mostly up to about 57 µM; nearly all actives have a fitted effect of over 65% in size
A number is an active result; - = inactive; ? = inconclusive; . = not tested or not shown; ! = not active in a repeat. Unless noted, calls follow the shape of the dose curve; as a rule, active = well fitted curve in the direction sought with a large enough effect; inconclusive = small, poorly fitted or top-dose-only effect, or another doubt; inactive = no such curve, though single readings can be large; an effect the other way counts as inactive or inconclusive.

SMILES	USP1-UAF1 inh	FBPA coupling cs	USP2a block	GALK inh	VDR inhibitor	PLK1 PBD inh
CCn1c(Cc2ccc(OC)cc2)nnc1SCC(=O)Nc1cccc(C(=O)OC)c1	-	-	-	-	-	-
CSc1nc(O)cc(=O)n1-c1ccc(F)cc1	-	-	-	-	-	-
FC(F)(F)c1ccnc(N2CCN(Cc3cnc(-c4ccccc4)[nH]3)CC2)c1	-	-	-	-	-	-
CCOc1cc(/C=C2\SC(=O)N(CC(=O)Nc3ccccc3F)C2=O)cc([N+](=O)[O-])c1O	-	-	-	-	?	23.8µM
CN1CSC2=C(C#N)C(c3cccc(OCc4ccccc4)c3)CC(=O)N2C1 (centres undefined)	-	-	-	-	45µM	17µM
Cc1cc(C(=O)CCl)c(C)n1-c1cccc([N+](=O)[O-])c1	-	-	-	-	-	?
CCOc1cc(S(=O)(=O)N(CC)CC)ccc1F	-	-	-	-	-	-
Nc1cccn2c(-c3ccc(Cl)c(Cl)c3)cnc12	-	-	-	-	-	5.97µM
Oc1cccc(CN2CCOCC2)c1O	-	.	.	.	?	-
COc1cc2ccccc2cc1C(=O)Nc1ccc2oc(-c3cccc(Cl)c3Cl)nc2c1	-	.	.	.	-	.
N#C/C(=C/c1ccc(C(=O)O)cc1)C(=O)Nc1ccccc1	-	-	-	-	?	-
CCc1cc(-c2nnn(CCC3COCCO3)c2CC)cc(CC)c1-c1cn(Cc2ccccc2)nn1 (centres undefined)	-	.	.	.	.	-
COc1cc(C(C2=C(O)CC(C)(C)CC2=O)C2C(=O)CC(C)(C)CC2=O)cc(OC)c1OC (centres undefined)	-	-	-	-	?	18.9µM
O=C(O)CCCc1nc(-c2ccccc2)no1	-	-	-	-	-	-
COC(=O)c1ccc(-n2c(C)cc(C(=O)CSc3ccc(NC(C)=O)cc3)c2C)cc1	-	-	-	-	-	13.4µM
O=C(NCc1cccnc1)Nc1ccc(Br)cc1Cl	-	.	-	-	-	-
Cc1ccc(-c2nc3ccccc3[nH]2)cc1NC(=O)c1ccc2c(c1)OCO2	-	-	-	-	-	-
Cc1ccc(C)c(NC(=O)c2ccccc2O)c1	-	-	-	-	?	3.4µM
CCOC(=O)C1(c2ccccc2)CCCNC1=O (centres undefined)	-	.	.	.	.	-
COc1ccc(S(=O)(=O)N2CCN(Cc3ccccc3)CC2)cc1OC	-	-	-	-	-	-
C/C(Cn1nnc([N+](=O)[O-])n1)=N\NC(=O)c1ccc(O)cc1O	-	-35.7	-	-	-	-
CCOC(=O)c1c(NC(=O)C(C)Oc2ccc(Cl)c(C)c2)sc2c1CCCC2 (centres undefined)	-	.	.	.	79.4µM	.
COC(=O)N/N=C/c1ccc(OC(=O)c2ccco2)c(OC)c1	-	-	-	-	-	-
CN(C)c1nc(-c2cn(CCC#N)c3ccccc23)cs1	-	-	-	-	-	26.7µM
COc1cccc(CN2CCNC(=O)C2CC(=O)N2CCCCO2)c1OC (centres undefined)	-	-45	-	-	-	-
SMILES	USP1-UAF1 inh	FBPA coupling cs	USP2a block	GALK inh	VDR inhibitor	PLK1 PBD inh
CC1=NOC(=O)/C1=C\c1ccc(-c2ccc(Br)cc2C(=O)O)o1	-	-	-	-	79µM	2.7µM
CN(C)c1ccc2cc(S(=O)(=O)O)cc(O)c2c1	?	.	.	.	50.1µM	?
CC[C@H](C)/C=C/C1=CC2=C(Cl)C(=O)[C@@]3(C)OC(=O)C(C(=O)[C@H](C)[C@@H](C)O)=C3C2=CO1	?	.	.	.	?	5.97µM
COc1ccc(CCNC2=C(Cl)C(=O)N(CCc3ccccc3)C2=O)cc1OC	-	-	-	-	-	-
CC(=O)c1ccc(OC(=O)CCc2nc3ccccc3s2)cc1	-	-	-	-	40µM	?
COc1ccc(/C=C/C(=O)c2ccc(C(=O)/C=C/c3ccc(OC)c(OC)c3)cc2)cc1OC	-	-	-	-	-	-
Cc1ccc(-c2csc(-c3ccncc3)n2)cc1	-	-	-	-	-	-
CCCc1cc(CN2CCOCC2)c(O)c(CN2CCOCC2)c1O	-	.	.	.	22µM	6.7µM
Cc1[nH]n(-c2ccccc2)c(=O)c1C1(C(F)(F)F)C(=O)N(c2ccccc2)C2=C1C(=O)CC(C)(C)C2 (centres undefined)	-	-	-	-	-	-
COc1cc(CO)ccc1OCc1nnnn1-c1ccc(C)cc1	-	-	-	-	?	17µM
Cc1cccc(NC(=O)c2ccccc2O)c1C	-	-32	-	-	-	-
Cc1cccc(OCC(=O)NNC(=O)c2cccs2)c1	-	-	-	-	-	-
COc1cc(/C=C2\SC(=S)NC2=O)ccc1OS(=O)(=O)c1ccccc1	.	-	-	-	.	.
Clc1ccccc1-c1nc(NC2CCNCC2)c2ccccc2n1	.	-	.	.	40µM	.
COc1ccc(-c2nsc(NC(=O)COc3ccccc3OC)n2)cc1	-	.	.	.	-	.
Cc1c(-c2nsc(NC(=O)c3cccs3)n2)nnn1-c1ccc(F)cc1	-	.	.	.	-	.
Cc1ccc(NC(=O)Nc2cccc(Cl)c2)c(C(=O)O)c1	-	-	-	-	?	18.9µM
O=[N+]([O-])c1ccc(Oc2cccc3cccnc23)c([N+](=O)[O-])c1	-	-42	-	.	?	?
O=[N+]([O-])c1ccc(O)c(-c2nn[nH]n2)c1	-	-	-	-	-	3.4µM
Cc1ccc(/C=C2\SC(=S)N(C(Cc3ccccc3)C(=O)O)C2=O)cc1 (centres undefined)	?	-	-	-	50.1µM	?
Cc1c(CC(=O)N[C@@H](C)C(=O)O)c(=O)oc2cc3occ(-c4ccccc4)c3cc12	-	-	-	-	?	?
COc1ccc(N2CSC3=C(C#N)C(c4cc(OC)ccc4OC)CC(=O)N3C2)c(OC)c1 (centres undefined)	?	-46	-	-	16µM	3.8µM
O=S(=O)(c1ccccc1)N1CCN(S(=O)(=O)c2ccccc2)CC1	.	.	.	.	-	.
O=C(O/N=C1/CCSc2ccccc21)c1ccc(F)cc1	-	-	-	-	-	-
Cc1cccc(C(=O)N(Cc2ccco2)c2c(N)n(Cc3ccccc3)c(=O)[nH]c2=O)c1	-	.	-	.	-	-
N#Cc1c(/N=C/N2CCOCC2)sc2c1CCCCC2	-	-	-	-	-	21µM
Cc1nc(Nc2ccc(Cl)cc2Cl)sc1C(=O)Nc1ccccc1	-	-	-	-	-	-
Cc1cc(C(=O)OCC(=O)Nc2c(F)cccc2F)c(C)n1-c1ccccc1	-	-	-	-	?	21.2µM
O=C(Nc1ccc2nc(SCC(=O)N3CCc4ccccc43)sc2c1)c1ccc(Cl)cc1	-	.	.	.	-	.
O=C(Nc1cc(Sc2ccccn2)cc([N+](=O)[O-])c1)c1ccc([N+](=O)[O-])cc1	-	-	-	-	?	1.1µM
